Assay outcomes as filed in PubChem.
Pf Dd2 growth: Plasmodium falciparum Dd2 growth inhibition; 120,000 compounds, 4.3% hits; P. falciparum Dd2 growth, SYBR Green, 72 h; Potency, µM (titrated, usually from 28.9 µM), hits mostly inhibitors; active = well fitted inhibition curve with a large enough effect; note: nearly all actives have a fitted effect of over 65% in size
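Readout: SYBR Green fluorescence, 485 nm excitation, 535 nm emission, after ~16 h lysis at 37C. Before that, Dd2-infected red cells (2.5% hematocrit) grew 72 h with compound, 29 uM top final concentration.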
Of the large screens only hits and unclear results are named; the others gave an inactive call. This excerpt belongs to a sample that is enriched for hits.

CN1CCN(Cc2nc(C3(O)CCN(C(=O)c4ccc(F)cc4)CC3)cs2)CC1	none
COc1cccc(-c2cn3c(n2)N(C(=O)C2CCCC2)CCC3)c1	Pf Dd2 growth 8.9µM
COc1ccc(C2(C(=O)N(C)Cc3ccc4c(c3)OCO4)CCOCC2)cc1	none
CN(C)CCNC(=O)c1ccc(-n2c(-c3ccccc3)cc3c2CCCCC3)cc1	Pf Dd2 growth 0.355µM
CCOc1ccc(/C=C/C(=O)Nc2sc3c(c2C(=O)OC)CCC3)cc1	none
Cc1ccc(C(=O)NC2CCN(c3cc(-c4ccccc4)[nH]n3)CC2)cc1C	none
O=C(c1cccs1)c1cn(CCOc2ccccc2Cl)c2ccccc12	Pf Dd2 growth 3.2µM
COc1ccc(/C=C/C(=O)Nc2ccc3nc4c(c(Nc5ccc(OC)c(OC)c5)c3c2)CCCC4)cc1	Pf Dd2 growth 2.2µM
COc1ccc(C(=O)NC2CCN(c3cc(-c4cccs4)[nH]n3)C2)cc1OC (stereo not drawn)	none
CCn1cc(CNc2ncc(C(C)(C)C(=O)O)c(N3CCOCC3)n2)cn1	none
COc1cccc(C(=O)N2CCC(N3C[C@H](O)C[C@H]3C(=O)NC3CC3)CC2)c1	none
Cc1ccc(C2Cn3nnc(C(=O)NCc4ccc(F)cc4)c3CO2)cc1 (stereo not drawn)	none
O=C(c1ccc2c(c1)OCO2)N1CCC2(CC1)N=C(c1ccc(Cl)cc1)NO2	Pf Dd2 growth 7.9µM
O=C1CCCN1CCCN1C(=O)[C@H]2CN(Cc3ccc(Br)cc3)C[C@H]2C1=O	none
Cc1ccc2c(c1)N1C(=O)OC[C@@H]1CCN(S(C)(=O)=O)C2	none
O=C(Nc1cccc(F)c1)c1cnc2c(c1)N(C(=O)Cc1cccc(C(F)(F)F)c1)CCC2	Pf Dd2 growth 11µM
COc1ccccc1-c1cc(-c2ccsc2)c2onc(C)c2n1	none
COc1ccccc1Cn1c(CNS(=O)(=O)c2ccc(C(C)C)cc2)nc2cccnc21	none
CCOC(=O)c1sc(NC(=O)c2nc3nc(C)cc(C(F)F)n3n2)c(C(=O)OC)c1C	none
CCCNC(=O)C1CCC(Cn2c(=O)c3sccc3n(CC(=O)NCc3ccccc3)c2=O)CC1 (stereo not drawn)	none
COCCNc1ncccc1-c1noc([C@@H]2CCCN2Cc2ccc(C(=O)O)cc2)n1	none
CN1CC(=O)N(c2ccccc2)Cc2c(NCCO)ncnc21	none
COCCOC1CCOC2(CCN(C(=O)c3cnc(C)cn3)CC2)C1 (stereo not drawn)	none
Cc1cccc2nc(-c3ccccn3)c(Nc3ccc(F)cc3)n12	Pf Dd2 growth 3.2µM
COCCCNC(=O)c1ccc(CSc2nc3cccnc3n2Cc2ccc(OC)cc2)cc1	none
COCCN1CCC(CNc2nccc(-c3ccccn3)n2)C1 (stereo not drawn)	none
Cc1cc(F)ccc1NC(=O)c1cc2n(n1)CC(c1ccc(Cl)cc1)OC2 (stereo not drawn)	none
Cc1cnc(-c2cccnc2)n1CC1CCN(C(=O)Cc2ccccc2)CC1	none
COc1cccc(NC(=O)c2c(C)nn(-c3cccc(C)c3)c2-n2cccc2)c1	none
CCN(CCCNC(=O)c1cc2c(=O)n(C)c3ccccc3c2s1)c1ccccc1	none
COc1ccccc1NC(=O)N1C[C@@H](F)C[C@H]1C(=O)N1CCc2ccccc2C1	Pf Dd2 growth 8.91µM
Cc1ccc(NC(=O)c2c(C)nc3sc(C(=O)Nc4ccc(F)cc4)c(N)c3c2-c2ccc(C)o2)c(C)c1	Pf Dd2 growth 3.5µM
Cc1ccc(C(=O)N2CCC3(CC2)NC(=O)N(c2cccc(F)c2)N3)cc1	none
COc1ccccc1NC(=O)C1=C(C)Nc2ncnn2C1c1ccccc1C(=O)O (stereo not drawn)	Pf Dd2 growth 1.26µM
O=C(NCCCN1CCOCC1)c1noc(-c2ccc[nH]c2=O)n1	none
O=C(C1CCCC1)N1CC2(CCN(CC3CCCCC3)C2)Cc2ccccc21 (stereo not drawn)	Pf Dd2 growth 11.2µM
Cc1cc(C)c(C)c(S(=O)(=O)NC2CCN(c3ccc(=O)n(CC4CC4)n3)CC2)c1C	none
C[S+](=O)([O-])CCn1ncc2cc(OCC3CCN(Cc4cccs4)CC3)ccc21	none
CCc1nn(-c2ccc(OC)cc2)c(Oc2ccccc2F)c1CCC(=O)N(CC)CC	none
COc1ccccc1N1CCN(C(=O)CN2C(=O)NC(c3ccc(Cl)cc3)C3=C2COC3=O)CC1 (stereo not drawn)	none
COc1cc(-c2noc(CN3CCN(c4cccc(Cl)c4)CC3)n2)cc(OC)c1OC	none
COc1cccc(Nc2ccc3c(n2)C(C)(C(=O)NCCc2cnc[nH]2)CN(C)C3)c1 (stereo not drawn)	none
CCCn1c(C)c(CC(=O)NCCn2cccn2)c2c1CC(C)(C)CC2=O	none
O=C(NCCN1CCNC1=O)c1cnc2n1CCN(Cc1nccs1)CC2	none
O=C1[C@@H]2C[C@@H](CN2C(=O)Cc2ccccc2)Oc2ccccc2N1CC1CC1	none
CCOC(=O)c1ccc(N2C(=O)c3n[nH]c(-c4cccs4)c3C2c2cccc(O)c2)cc1 (stereo not drawn)	none
Cc1noc(-c2cn(C3CCN(C(=O)c4cccc(OC(F)(F)F)c4)CC3)nn2)n1	none
CCc1nc2c(=O)n(CC(=O)NCc3ccc(SC)cc3)nc(C)c2s1	none
CCCCNC(=O)c1ccc2c(c1)N(S(=O)(=O)c1ccccc1F)CC2	none
CCCCOc1ccc(-c2nn(-c3ccccc3)cc2C2NC(=O)NC(C)=C2C(=O)OC)cc1 (stereo not drawn)	none
Cc1cc(C)cc(-c2ccc(CN)cc2)c1	Pf Dd2 growth 11.2µM
c1ccc(OCc2cc(CC3(NC4CCC4)COC3)no2)cc1	none
CCOc1ccc(NC(=O)c2c(NC(=O)c3cccc(C)c3)sc3c2CCC3)cc1	none
Cc1noc(-c2cn(C3CCCN(C(=O)c4cccc(F)c4)C3)nn2)n1 (stereo not drawn)	none
COc1ccc(C(=O)Nc2ccc3nc(N4CCCCC4)cc(C)c3c2)c(OC)c1	none
Cc1oc(C(O)c2ccccc2)nc1C(=O)Nc1ccc(C(=O)Nc2ccccc2)cc1 (stereo not drawn)	none
COCCN1C(=O)c2ccccc2C(C(=O)NCCc2ccc(OC)cc2)C12CCCC2 (stereo not drawn)	none
O=C(NC1CCCc2c1[nH]c1ccc(F)cc21)c1ccc2c(c1)OCO2 (stereo not drawn)	none
Cc1ccc(-c2cn3c(n2)CO[C@@H](CNCc2ccccc2Cl)C3)cc1	none
COc1cc2c(cc1OC)C(CNC(=O)CC(C)C)N(C(=O)NC(C)C)CC2 (stereo not drawn)	none
CCOc1ccc(CN2CCc3nc(N4CCN(c5ccccc5OC)CC4)ncc3C2)cc1OC	none
CCc1nc2ccc(C(=O)N3CCN(c4ccccc4F)CC3)cc2nc1CC	Pf Dd2 growth 2.8µM
Cc1ccc(S(=O)(=O)Nc2nc3n(n2)C(c2ccc(F)cc2)C=C(c2ccccc2)N3)cc1 (stereo not drawn)	none
CCCCNc1nc2ccccc2c2nc(-c3ccccc3)nn12	Pf Dd2 growth 3.2µM
CN1CCC2(C1)CN(CC1CCOCC1)c1ccc(C(=O)Nc3ccn(C)n3)cc12 (stereo not drawn)	none
N#Cc1cccc(NC(=O)NC[C@H]2C[C@@H]3CCN2C[C@@H]3CN2CCOCC2)c1	none
